Giardia killer: Small Molecules that selectively kill Giardia lamblia: qHTS | Giardia lamblia trophozoite viability | activity change, % at 7.66 µM, hits read low | 0.15% of 340,000 active | AID 540267, 2011; in the data active means activity change below about -80%; inconclusive means between about -30% and that limit;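 further: parasites exposed to compound for two days anaerobically before the ATP read; on the % scale 0 is the no-effect control and ±100 the full control effect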
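Viability, read as ATP luminescence: trophozoites at 100 cells/well, compound added, 48 hrs anaerobic at 37 deg C, then 15-30 min room-temperature development before reading.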
B2AR arrestin: qHTS assay of beta-arrestin-biased ligands of beta2-adrenergic receptor | beta-arrestin recruitment to beta2AR, cell-based reporter | Potency, µM (highest dose often 46.1 µM), for inactives: at the highest dose activation, hits mostly activators | 0.02% of 330,000 active;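 further: potency means the concentration at half of the fitted maximal effect; 0% = DMSO controls and full agonism = EC100 isoproterenol or metaproterenol; nearly all actives have a fitted effect of over 65% in size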
Target sequence (P07550 whole entry, looked up): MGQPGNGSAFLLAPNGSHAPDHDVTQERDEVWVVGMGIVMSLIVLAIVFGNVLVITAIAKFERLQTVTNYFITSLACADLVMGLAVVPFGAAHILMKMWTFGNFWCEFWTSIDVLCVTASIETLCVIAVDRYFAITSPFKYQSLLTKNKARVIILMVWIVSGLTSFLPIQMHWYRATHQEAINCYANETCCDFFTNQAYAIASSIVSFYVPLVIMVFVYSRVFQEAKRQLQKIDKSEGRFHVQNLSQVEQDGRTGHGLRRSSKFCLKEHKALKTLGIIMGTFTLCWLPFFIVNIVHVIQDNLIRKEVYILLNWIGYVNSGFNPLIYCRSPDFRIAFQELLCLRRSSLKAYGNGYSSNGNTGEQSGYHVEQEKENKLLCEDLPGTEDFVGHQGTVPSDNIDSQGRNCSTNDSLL
Epigenetic reg: Quantitative High-Throughput Screen for Regulators of Epigenetic Control; 0.2% of 280,000 active; AID 1865, 2009; Potency, µM (series often up to 53.9 µM), inactives show at the highest dose GFP activation, hits mostly activators; murine LDR cells, GFP reporter derepression, 30 h; further: potency means the concentration at half of the fitted maximal effect; % of control where 0% means no effect; nearly all actives have a fitted effect of over 60% in size
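Readout is the number of GFP-expressing murine LDR cells, counted by cytometry following washing. Cells were treated with compound for 30 h at 37 C; the stably integrated CMV-GFP locus is normally silent.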
p53 reactivation: qHTS assay for re-activators of p53 using a Luc reporter; H1299 p53-A138V BP100-luciferase reporter, luminescence, 24 h; Potency, µM (top dose mostly 92.2 µM), for inactives: at the highest dose activity change, positive = activation, most hits filed as activators; 0.063% of 320,000 active; AID 504706, 2011; further: potency means the concentration at half of the fitted maximal effect; % of control where 0% means no effect; nearly all actives have a fitted effect of over 45% in size
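p53-null H1299 cells stably carrying temperature-sensitive p53-A138V and a BP100-luciferase reporter were pinned with compounds (4-point, 1:5 series) and held 24 hrs at 37 deg C. Luminescence was read 10 min after detection reagent.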
PI4K2A block: qHTS for small molecular inhibitors of PI4K2A | purified PI4K2A, ADP-Glo luminescence, 1 h; stronger effect = lower value | activity change, negative = inhibition, % at 76.9 µM | 0.13% of 420,000 active | AID 1346378, 2018; in the data active means activity change below about -50%; inconclusive means mostly about -30% to -49%;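 further: -100% = wells without enzyme as full effect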
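ADP-Glo luminescence measured ADP generated by PI4K2A enzyme (4 ug/mL before mixing) with 1.2 mM PI substrate (pre-mix) and 300 microM ATP (pre-mix). Tris pH7.5 buffer with MgCl2, Triton X-100; 1 h reaction at ambient temperature.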
Pin1 inh: qHTS Assay to Find Inhibitors of Pin1; Peptidyl-prolyl cis-trans isomerase NIMA-interacting 1 (Homo sapiens), Q13526; 0.009% of 390,000 active; Pin1 FP peptide displacement, HiFluor488, 10 min; Potency, µM (doses to about 115 µM), for inactives: top-dose activity, negative = inhibition, hits mostly inhibitors; active means well fitted inhibition curve with a large enough effect in the polarisation, with a control signal flat, not every such curve was filed as active; inconclusive means small, poorly fitted or top-dose-only effect, or effect the other way, or a change in a side signal; inactive means no such curve, though single readings can be large or run the other way; the % refers to the polarisation; further: potency means the concentration at half of the fitted maximal effect; on the % scale 0 is the no-effect control and ±100 the full control effect
Target sequence (Q13526 whole entry, looked up): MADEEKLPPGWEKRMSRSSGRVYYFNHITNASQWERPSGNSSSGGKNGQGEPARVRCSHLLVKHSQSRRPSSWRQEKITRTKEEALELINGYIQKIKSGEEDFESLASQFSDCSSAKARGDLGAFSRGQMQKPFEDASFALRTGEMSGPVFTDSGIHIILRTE
Active calls of the source: *; u = inconclusive; x = not tested or not shown; ! = repeats disagree. Hits are enriched below; roughly 0.44% of the tested compounds scored in any of these assays. Unless noted, the call rests on the fitted dose curve; in most records, active means well fitted curve in the direction sought with a large enough effect; inconclusive means small, poorly fitted or top-dose-only effect, or another doubt; inactive means no such curve, though single readings can be large; an effect the other way counts as inactive or inconclusive.

SMILES	Giardia killer	B2AR arrestin	Epigenetic reg	p53 reactivation	PI4K2A block	Pin1 inh
COc1cccc(C(=O)Oc2c(CN3CCOCC3)cc(Cl)c3cccnc23)c1	-1.4	10.5%	4.47µM*	14.4%	-20.9	-3.8%
O=C1C(=C(I)I)c2ccccc2-c2ccccc21	-4.1	x	x	x	-57.6*	x
c1cc2c(cc1C1=NNC(=NC3CC3)SC1)OCCO2	u	0.1%	28.2µM*	-8.2%	u	8.9%
C/C(=N/Nc1nc(-c2ccccc2)cc(-c2ccccc2)n1)c1ccc(N)cc1	x	-0.6%	0.0%	31.6µM*	x	x
N#Cc1c(C(F)(F)F)cc(-c2ccc(Cl)c(Cl)c2)nc1SCCN1CCOCC1	-0.1	0.2%	-0.9%	5.5%	1.8	u
CCCN(CCC)CC(O)Cn1cc(/C=C/C(=O)c2ccc(Br)cc2)c2ccccc21 (stereo not drawn)	x	x	15.8µM*	x	1.0	35.4%
Nc1ccc(S(=O)(=O)N2CCCN(S(=O)(=O)c3ccc4c(c3)OCCO4)CC2)cc1	x	x	x	x	x	-0.6%
Cc1ccc(NC(=O)CN2C(=O)S/C(=C/c3ccc(O)c([N+](=O)[O-])c3)C2=O)cc1C	-82.0*	-0.4%	-2.9%	-4.8%	-2.9	x
O=C(NN1C(=O)c2ccccc2NC1c1ccco1)c1ccccc1 (stereo not drawn)	-7.2	-0.1%	2.2%	1.2%	-7.5	0.3%
Nc1c(C(=O)c2ccccc2)sc2nsc(SCCN3CCCC3)c12	24.6	-1.0%	u	u	-1.0	u
CCN1CCc2c(sc(NC(=O)CSc3ccccc3)c2-c2nc3ccccc3s2)C1	8.7	x	0.891µM*	x	-2.3	u
O=C(Oc1c(CN2CCOCC2)cc(Cl)c2cccnc12)c1ccc(F)cc1	0.8	8.3%	u	10.2%	-4.9	-3.7%
O=C(O)Cc1ccc2sc(-c3ccccc3)nc2c1	-9.6	-0.6%	1.0%	u	-67.1*	2.5%
O=C(COc1cccnc1[N+](=O)[O-])Nc1ccc2c(c1)OC(F)(F)O2	-84.1*	-1.0%	-3.2%	-0.2%	-3.8	-2.9%
O=C(CSC1=NCCS1)N1CCN(c2ccccc2)CC1	5.0	-0.4%	0.0%	35.5µM*	2.9	-0.7%
Cn1cc(P(=O)(c2ccccc2)c2ccccc2)c2ccccc21	x	x	x	x	x	-0.7%
Cc1ccc(N=Cc2sc(O)c3ccccc23)c(C)c1	7.3	-1.6%	u	7.0%	-4.2	u
CC1=NN(C(N)=S)C(=O)C1N=Nc1ccccc1 (stereo not drawn)	-15.9	1.41µM*	0.7%	1.6%	17.4	7.0%
Cc1ccc(C)c(SC2=NS(=O)(=O)c3ccccc32)c1	x	x	x	x	x	-6.7%
COc1ccc(N(C(=O)CCl)C(C)(C(=O)Nc2c(C)cccc2C)c2ccccn2)cc1 (stereo not drawn)	30.2	13µM*	0.0%	-19.3%	-0.6	u
Oc1ccc(Cl)cc1N=Nc1ccccc1	7.9	-0.1%	x	x	-0.9	-5.9%
NC(=O)C1CCN(c2ncc(-c3ccc4c(c3)OCCCO4)s2)CC1	x	x	x	x	x	-5.6%
O=C(Oc1c(CN2CCOCC2)cc(Cl)c2cccnc12)c1cccs1	-5.6	8.7%	u	2.6%	-2.8	1.1%
CCc1ccc(-c2csc(-c3c[nH]c4ccccc34)n2)cc1	-15.1	0.0%	1.3%	20µM*	-3.1	-0.8%
On1onc2c3cc(-c4ccccc4)nc3ccc21	0.0	-0.2%	15.8µM*	u	3.5	-7.0%
SMILES	Giardia killer	B2AR arrestin	Epigenetic reg	p53 reactivation	PI4K2A block	Pin1 inh
CC(C(=O)N1CCCCC1)n1sc2ccccc2c1=O (stereo not drawn)	2.3	-0.3%	-2.0%	11.2µM*	-10.0	2.1%
COc1ccc(NC(=O)COc2cccnc2[N+](=O)[O-])cc1OC	-20.7	0.3%	-1.6%	2.9%	-3.1	-4.2%
O=C(NCCCN1CCOCC1)c1cc(-c2cccs2)on1	-2.2	-1.2%	14.1µM*	u	-1.0	0.2%
O=C(c1ccccc1)c1c2c(cc3sc4ccccc4[n+]13)-c1cccc3cccc-2c13	0.4	-0.5%	11.2µM*	14.1%	-12.8	u
Cc1ccc(NC(CC(=O)c2ccccc2)c2ccc(F)cc2)cc1 (stereo not drawn)	-12.8	-0.5%	1.1%	u	7.2	2.7%
CCOC(=O)c1cc2c(=Cc3ccc(N(C)C)cc3)c3ccccc3n2[n+]1C	-13.1	x	x	x	-51.0*	u
Cc1cccc(N(C)C(=S)Oc2ccc3c(c2)C2CCC3C2)c1 (stereo not drawn)	x	x	x	x	-3.3	x
CC1=NN(c2ccccc2)C(=O)C1=Cc1ccccc1	x	x	x	x	-56.6*	x
O=C(NN1C(=O)c2ccccc2NC1c1ccc([N+](=O)[O-])o1)c1ccccc1 (stereo not drawn)	-84.8*	-1.6%	-1.2%	10.9%	-0.4	-15.5%
COc1ccc(C2N(Cc3ccccc3)C(=O)c3ccccc3N2C)cc1COc1ccc(NC(C)=O)cc1 (stereo not drawn)	x	x	x	x	x	24.4%
N=c1c2c(ncn1-c1ccccc1)Oc1ccc3ccccc3c1C2c1ccc2c(c1)OCCO2 (stereo not drawn)	x	x	x	x	x	113.8%
O=C1CCc2cc([S+](=O)([O-])Nc3ccc(N[S+](=O)([O-])c4ccc5c(c4)CCC(=O)N5)cc3)ccc2N1	x	x	x	x	x	-1.8%
c1ccc(-c2cc3c(ccc4nonc43)nn2)cc1	6.0	-0.2%	2.9%	u	1.7	4.1%
Cc1nc(-c2ccc([S+](=O)([O-])N3CCN([S+](=O)([O-])c4c(F)cccc4F)CC3)s2)cs1	x	x	x	x	x	7.6%
c1ccc(COc2ccc(OCCCN3CCCCC3)cc2)cc1	3.0	-0.1%	-0.2%	u	2.1	-1.1%
CC(C(=O)N1CCN(C(=O)c2ccco2)CC1)n1sc2ccccc2c1=O (stereo not drawn)	5.3	-0.6%	x	24.8%	7.2	-9.0%
N#C/C(=C\c1ccc(OCc2ccc(Cl)cc2Cl)cc1)c1nc2ccccc2[nH]1	x	x	u	x	6.7	29.7%
Cc1ccc(C(=O)CC(Nc2ccc(F)cc2)c2ccccc2)cc1 (stereo not drawn)	-2.5	-0.4%	-1.0%	17.8µM*	0.1	2.3%
N#C/C(=C/c1ccc(O)cc1)c1nc(-c2ccc(-c3ccccc3)cc2)cs1	x	x	11.2µM*	x	0.7	14.8%
N#Cc1cc(NC(=O)C(=O)O)c(Cl)c(NC(=O)C(=O)O)c1	x	x	x	x	-2.2	x
O=C(NNC(=S)Nc1ccc(F)cc1)c1cccc([N+](=O)[O-])c1	16.8	3.9%	0.8%	13.6%	-10.4	-10.0%
Cc1ccc(O)c(N=Nc2ccccc2)n1	-15.6	x	-1.2%	x	-67.4*	2.2%
Cc1cc2nc(-c3ccc(SCC(=O)Nc4ccc(S(=O)(=O)NC5CC5)cc4)nc3)[nH]c2cc1C	u	1.9%	5.3%	2.82µM*	-7.4	u
O=C(O)/C=C/C(=O)Nc1ccccc1C(=O)OCC(=O)c1ccc2c(c1)OCCO2	u	-0.1%	-0.3%	-6.5%	-28.2	-3.8%
